High-throughput results deposited in PubChem by National Center for Advancing Translational Sciences (NCATS).
Only some compounds are listed: those with a hit (about 10% of all), similar ones and a draw of the others.
G9a block = qHTS Assay for Inhibitors of Histone Lysine Methyltransferase G9a; Histone-lysine N-methyltransferase EHMT2 (Homo sapiens), Q96KQ7; 350,000 compounds, 8.8% hits; AID 504332, 2011; G9a H3K9 monomethylation, AlphaScreen, 2 h; Potency, µM (series often up to 102 µM), without a hit: top-dose activity, negative = inhibition, actives largely listed as inhibitors; further: potency means the concentration at half of the fitted maximal effect; on the % scale 0 is the no-effect control and ±100 the full control effect; nearly all actives have a fitted effect of over 75% in size
Target sequence (Q96KQ7 913-1193 limits assumed): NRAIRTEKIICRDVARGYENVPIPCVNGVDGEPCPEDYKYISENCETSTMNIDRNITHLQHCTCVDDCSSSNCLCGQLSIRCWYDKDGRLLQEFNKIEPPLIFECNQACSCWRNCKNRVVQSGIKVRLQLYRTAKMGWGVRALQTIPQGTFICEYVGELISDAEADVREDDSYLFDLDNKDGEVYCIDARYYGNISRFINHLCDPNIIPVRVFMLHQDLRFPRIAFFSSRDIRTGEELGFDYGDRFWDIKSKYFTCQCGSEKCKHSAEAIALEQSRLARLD
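Quantitative HTS format: methyltransferase activity on a biotin-tagged H3K9 peptide is measured by AlphaScreen, using a rabbit anti-monomethyl-H3K9 antibody with streptavidin donor and anti-IgG acceptor beads. Final levels are 20 nM enzyme, 500 nM peptide, 20 uM SAM; 2 h RT.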
Six1-Eya2 blk = qHTS Assay for Inhibitors of the Six1/Eya2 Interaction; 360,000 compounds, 0.56% hits; AID 651725, 2012; AlphaScreen GST-Six1/His-Eya2 binding, biochemical; stronger effect = lower value; activity change, % (test concentration not listed); in the data active means activity change below about -65%; inconclusive means mostly about -30% to -63%; further: on the % scale 0 is the no-effect control and ±100 the full control effect
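Compounds are tested against tagged Six1 and Eya2 proteins bridged by glutathione donor and nickel acceptor beads; after a one-hour incubation at 37 °C without light, AlphaScreen emission is recorded.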
BAZ2B block = qHTS Assay for Inhibitors of BAZ2B | Bromodomain adjacent to zinc finger domain protein 2B (Homo sapiens), Q9UIF8 | AlphaScreen BAZ2B-H3K14Ac peptide displacement | Potency, µM (titrated, usually from 114 µM), for inactives: at the highest dose activity change, negative = inhibition, usual class: inhibitors | 360,000 compounds, 4.4% hits | AID 504333, 2011; further: potency means the concentration at half of the fitted maximal effect; on the % scale 0 is the no-effect control and ±100 the full control effect; nearly all actives have a fitted effect of over 60% in size
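BAZ2B (50 nM) with biotin-H3(5-23)K14Ac peptide (50 nM) in PBS pH 7.4, 0.01% Tween-20, preformed 30 min, then compound 30 min at room temperature; top concentration 110uM. AlphaScreen streptavidin donor/nickel chelate acceptor beads (10 ug/mL final), 20 min dark, signal read.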
CtBP-E1A blk = qHTS Assay for Inhibitors of the CtBP/E1A Interaction. AlphaScreen GST-E1A/His-CtBP binding, 1536-well; stronger effect = lower value. activity change, % (concentration not given with the values). CtBP / adenovirus E1A interaction (AlphaScreen). 340,000 compounds, 0.49% hits; in the data active means activity change below about -65%; inconclusive means mostly about -30% to -63%; further: on the % scale 0 is the no-effect control and ±100 the full control effect
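GST-E1A and His-tagged CtBP (125 nM each as 5X stock) were preincubated with pin-transferred compound for 2 h at 37 °C in the dark, then glutathione donor and nickel acceptor beads were added for 1 h before AlphaScreen reading.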
JMJD2A Tudor inh = qHTS Assay for Inhibitors of JMJD2A-Tudor Domain | Lysine-specific demethylase 4A (Homo sapiens), O75164 | AlphaScreen JMJD2A-Tudor / H3K4me3 peptide binding | Potency, µM (series often up to 114 µM), for the others: at the highest dose activity change, negative = inhibition, hits mostly inhibitors | 390,000 compounds, 4.4% hits; further: potency means the concentration at half of the fitted maximal effect; on the % scale 0 is the no-effect control and ±100 the full control effect; nearly all actives have a fitted effect of over 50% in size
HP1b chromo inh = HTS for Inhibitors of HP1-beta Chromodomain Interactions with Methylated Histone Tails; Chromobox protein homolog 1 (Homo sapiens), P83916; AlphaScreen HP1-beta / biotin-H3K9me3 peptide binding; Potency, µM (highest dose often 114 µM), for inactives: at the highest dose activity change, negative = inhibition, most hits filed as inhibitors; 390,000 compounds, 0.56% hits; AID 540317, 2011; further: potency means the concentration at half of the fitted maximal effect; nearly all actives have a fitted effect of over 70% in size
Target sequence (P83916 whole entry, looked up): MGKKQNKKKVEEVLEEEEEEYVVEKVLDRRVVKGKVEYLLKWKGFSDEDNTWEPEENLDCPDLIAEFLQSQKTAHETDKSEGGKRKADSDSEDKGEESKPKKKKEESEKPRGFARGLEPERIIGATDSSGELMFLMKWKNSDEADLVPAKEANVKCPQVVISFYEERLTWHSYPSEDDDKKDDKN
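Compound inhibition of the preformed complex between 50 nM HP1-beta and 50 nM biotinylated H3K9me3 peptide was read by AlphaScreen. Buffer was PBS pH 7.4 with 0.01% Tween-20. Incubations ran 30 min at room temperature, with 10 ug/mL donor/acceptor beads.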
* hit, by the source's call; ? = inconclusive; . = no result shown; [ ] = remark or other dose. Unless noted, the call rests on the fitted dose curve; in most records, active means well fitted inhibition curve with a large enough effect; inconclusive means small, poorly fitted or top-dose-only effect; inactive means no such curve, though single readings can be large or run the other way.

SMILES	G9a block	Six1-Eya2 blk	BAZ2B block	CtBP-E1A blk	JMJD2A Tudor inh	HP1b chromo inh
Cc1ccc(Nc2nnc(SCc3cc(=O)n4cc(C)ccc4n3)s2)cc1	15%[59 µM]	-23	-5%	-67*	-4%	37%
O=C(CSc1nc(=O)n2ccccc2n1)Nc1cccc2ccccc12	50µM*	-3	-2%	-1	?	15%
CCOC(=O)C1CCCN(C(=O)/C(=C/c2ccco2)NC(=O)c2ccccc2)C1 (centres undefined)	40µM*	0	-18%	-2	-25%	4%
CCc1c(C)[nH]n(-c2ccc(Oc3ccccc3)c(S(=O)(=O)O)c2)c1=O	?	-16	.	1	56µM*	4%
Cn1nnc2c[n+](CC(=O)c3ccc(Cl)cc3)cc(Br)c21	?	16	-18%	0	-17%	14%
Cc1cccc(OCC(=O)N/N=C/C=C/c2ccco2)c1	8.9µM*	-17	?	3	-35%	-1%
Cc1ccc(S(=O)(=O)Nc2c(C)nn(C)c2C)cc1	2%	-1	7%	18	2%	36%
Cc1nn2c(C)c(C(=O)NC(C)c3ccccc3)cnc2c1-c1ccc(F)cc1 (centres undefined)	13%[59 µM]	.	-1%	.	-12%	3%
COC(=O)C(=O)Nc1cccc2cccnc12	.	.	.	.	4%	37%
O=C(C1CCN(Cc2ccccc2)CC1)N1CCN(C/C=C/c2ccccc2)CC1	14µM*	-2	?	-7	?	?
Cc1cc(=O)n(C)c(=O)n1CCCCCCN1CCCC1	11µM*	1	?	-11	3.2µM*	?
CN(C)c1ccc(NC(=O)Cn2cc(S(=O)(=O)Cc3ccccc3Cl)c3ccccc32)cc1	5µM*	.	25µM*	.	?	-18%
C=CCn1c(SC(C)C#N)nc2ccccc2c1=O (centres undefined)	.	.	.	.	-8%[57.1 µM]	23%[57 µM]
CC(C)(C)c1ccc(-c2n[nH]c(=S)n2CC2CCCO2)cc1 (centres undefined)	7.9µM*	-6	-19%	2	32µM*	0%
CCCC1=C(C(=O)OCC)C(c2c(C)nn(-c3ccccc3)c2Cl)C(C#N)=C(N)O1 (centres undefined)	?	0	15%	4	-27%	22%
O=C(NCCC1=CCCCC1)c1ccc2c(c1)N(Cc1ccccc1)C(=O)c1ccccc1S2(=O)=O	-32%[59 µM]	.	-10%	.	-12%	27%
Cc1cccc(CNC(=O)C2CCN(c3nn4cc(-c5ccc(F)cc5)nc4s3)CC2)c1	2%[59 µM]	.	4%	.	-3%	19%
COc1ccc(CNc2ccc(C)cc2)cc1Br	?	-26	50µM*	-18	-36%[57.1 µM]	?
COc1ccc(-c2nn(C)c3sc(C(=O)Nc4cccc(F)c4)cc23)cc1OC	8%[59 µM]	.	48%	.	-20%	71%
Cc1nnc(SCC(=O)N2CC(=O)Nc3ccccc32)n1Cc1ccccc1	-38%	8	0%	1	0%	41%
Cc1c(C(=O)N/N=C/c2ccc(O)c(Br)c2)sc(N)c1C#N	25%[59 µM]	?	-3%	-65*	-10%	13%
COc1cccc(/C=C/C(=O)OCC(=O)Nc2cccc(S(=O)(=O)N3CCCCC3)c2)c1OC	71µM*	-9	-3%	-1	-23%	23%
CCOC(=O)c1c(NC(=O)CCC(=O)O)sc2c1CCCCC2	7.9µM*	7	-5%	10	?	?
CCN(CC)S(=O)(=O)N1CCC(C(=O)NCc2ccc(C)cc2)CC1	-12%	4	1%	8	5%	13%
COc1ccc(CNC(=O)Cc2c(C)c3c(cc(C)c4c(C)coc43)oc2=O)cc1	5%[59 µM]	.	-7%	.	-8%	35%
SMILES	G9a block	Six1-Eya2 blk	BAZ2B block	CtBP-E1A blk	JMJD2A Tudor inh	HP1b chromo inh
Cc1cc(N/N=C/c2ccc(O)cc2O)nc(-c2ccccc2O)n1	34%[59 µM]	?	0%	?	-12%	19%
O=c1c(-c2ccc(Cl)cc2)nc2cnc(N3CCOCC3)nc2n1C[C@H]1CCCO1	14%[0.501 µM]	.	.	.	.	.
CCOc1ccccc1C1N=C(N)Nc2nc3ccccc3n21 (centres undefined)	14%[59 µM]	.	-9%	.	-22%	12%
COC(=O)C1=C(CS(=O)(=O)c2cc(Cl)ccc2OC)NC(=O)NC1c1ccccc1 (centres undefined)	-1%[59 µM]	.	-7%	.	-12%	17%
COc1cc(-c2nc3sccn3c2Nc2cccc(C)c2)ccc1O	11µM*	.	13µM*	.	45µM*	?
CCOC(=O)Cc1nnc(NC(=O)C(CC)Sc2nnc3c4ccccc4n(C)c3n2)s1 (centres undefined)	1%[59 µM]	?	3%	-71*	-12%	5%
COc1ccccc1NC(=O)C1CCN(S(=O)(=O)c2cn(C)cn2)CC1	-40%[59 µM]	.	-17%	.	-17%	-20%
Cc1ccc(C(=O)COC(=O)c2cn3ccccc3n2)cc1	-3%	4	-4%	3	-15%	35%
CCC(=O)Nc1ccc(Cl)c(-c2nc3ncccc3o2)c1	-17%	-68*	-34%	?	-1%	17%
CCN1CCN(c2ccc(S(=O)(=O)N3CCOCC3)cc2NC(=O)/C=C/c2cccc(OC)c2OC)CC1	28µM*	-7	-12%	-16	-12%	9%
CC1CN(C(=O)/C(=C/c2ccco2)NC(=O)c2ccccc2)CC(C)O1 (centres undefined)	35µM*	-8	-3%	0	-11%	0%
CCc1ccc(NC(=O)CSc2nnc(CC)c(CC)n2)cc1	10%[59 µM]	13	2%	18	-5%	48%
Nc1nc(Cl)nc2c1ncn2[C@@H]1O[C@H](COP(=O)(O)OP(=O)(O)OP(=O)(O)O)[C@H](O)[C@H]1O	16%[12.7 µM]	.	.	.	.	.
CC(C)Sc1nnc(CNC(=O)C23CC4CC(CC(C4)C2)C3)n1Cc1ccccc1	32µM*	1	1%	7	-13%	28%
COc1ccc(C(CC(=O)N2CCOCC2)c2c(OC)cc(OC)c3ccc(=O)oc23)cc1 (centres undefined)	-5%[12.7 µM]	1	-6%	5	-3%	18%
